SARS 3CLpro inh – SARS-CoV 3CLpro protease inhibitors, primary screen, biochemical, quenched FRET; actives 0.14% (n = 290,000); Replicase polyprotein 1ab (Severe acute respiratory syndrome coronavirus), P0C6X7; AID 1706, 2009; recombinant SARS-CoV 3CLpro, quenched FRET peptide cleavage; inhibition, % at 6 µM; in the data active = inhibition above about 12%
BoNT-F LC inh – BoNT/F light chain protease inhibitors, primary screen, biochemical, flow cytometry, MLPCN library; Botulinum neurotoxin type F light chain protease (Clostridium botulinum); inhibition, % at 10 µM; actives 0.22% (n = 360,000); Multiplex microsphere protease cleavage assay; in the data active = inhibition above about 35%, passing the limit was not always enough; inconclusive = no clear call, values can overlap the other calls; also: plate controls were buffer without enzyme for full effect and enzyme alone for no effect
BoNT A protease – BoNT/A light chain protease inhibitors, primary screen, biochemical, flow cytometry, MLPCN library; actives 0.17% (n = 360,000); multiplex microsphere protease substrate cleavage; AID 588499, 2011; inhibition, % at 10 µM; Botulinum neurotoxin type A light chain protease (Clostridium botulinum A str. ATCC 3502); also: plate controls were buffer without enzyme for full effect and enzyme alone for no effect
BJeLR lethal – MLPCN primary cell-based screen for lethality selective to Ras in HRASV12 cells. BJeLR (HRASV12) viability, CellTiter-Glo ATP luminescence, 48 h. actives 0.17% (n = 300,000). inhibition, % (no concentration beside the values); in the data active = inhibition above about 50%; inconclusive = no clear call, values can overlap the other calls
Autofluor counter – flagged as autofluorescent in microsphere protease counterscreen; actives 3.1% (n = 360,000); fluorescence intensity (concentration not given with the values); AID 624483; compound autofluorescence counterscreen, microsphere flow cytometry; active compounds read high; in the data active = fluorescence intensity above about 16000; inconclusive = no clear call, values can overlap the other calls
Anthrax LF prot – Bacillus anthracis LF protease inhibitors, primary screen, biochemical, multiplex microsphere, MLPCN library | multiplex microsphere protease cleavage assay | AID 588501, 2011 | inhibition, % at 10 µM | Lethal factor (Bacillus anthracis), P15917 | actives 0.12% (n = 360,000); also: plate controls were buffer without enzyme for full effect and enzyme alone for no effect
Starred values were filed as active, the others as inactive; ? = inconclusive; · = no result shown. An excerpt weighted towards active compounds, which were near 3.6% of everything screened. Rule as the data show it, unless noted: active = inhibition above about 30%; inconclusive = no clear call, values can overlap the other calls; inactive = below that.

SMILES | SARS 3CLpro inh | BoNT-F LC inh | BoNT A protease | BJeLR lethal | Autofluor counter | Anthrax LF prot
O=C(O)c1ccc(N=Cc2c(O)ccc3ccccc23)cc1 | -1.5 | -9.7 | -1.0 | -7.7 | 3839 | 7.0
CC(Oc1ccc(Cl)cc1Cl)c1nc(-c2ccc(NC(=O)c3ccncc3)cc2)no1 (stereo unspecified) | -1.4 | -5.5 | -2.4 | 16.7 | 21041* | -1.9
COc1ccc(Cc2nnc(NC(=O)c3ccc(OC(C)=O)cc3)s2)cc1OC | 0.4 | 34.6* | 3.7 | 3.5 | 3108 | 1.7
CCc1ccc(-c2cc(-c3n[nH]c(=S)n3CC)c3ccccc3n2)cc1 | 1.7 | · | · | 0.6 | · | ·
Cc1ccc(-n2nc(C(=O)O)cc2-c2ccccc2)cc1 | 5.2 | -6.6 | -3.9 | -5.4 | 22097* | -1.7
COc1cc(OC)c2nc(C)c3c(c2c1)N(c1ccc(O)cc1)CC3 | -3.3 | -0.2 | 0.0 | 2.9 | 4411 | -0.6
Cc1ccc(N(C(=O)Cn2nnc3ccccc32)C(C(=O)NCc2ccco2)c2ccc(C)o2)cc1 (stereo unspecified) | 10.4 | 13.9 | 0.5 | -1.7 | 4109 | -1.1
Cc1ccc(Oc2ccccc2/C=C2\SC(=O)N(C)C2=O)cc1 | 7.3 | 3.9 | 3.2 | -6.1 | 21464* | 1.4
Cc1ccc(C2/C(=C(/O)c3cnn(-c4ccccc4)c3C)C(=O)C(=O)N2CCN2CCOCC2)o1 (stereo unspecified) | 3.0 | 4.5 | -0.1 | -6.4 | 2739 | -1.3
COc1cc(C(=O)N(Cc2ccco2)Cc2cc3ccccc3[nH]c2=O)cc(OC)c1OC | 3.2 | -3.6 | ? | -9.0 | 23180* | -1.2
Cc1ccc2c(c1)N(CC(=O)N1CCCc3ccccc31)C(=O)CO2 | -4.7 | -1.4 | -0.9 | -5.1 | 16620* | -3.9
Cc1ccc(SCC2=NN(c3nc(C)cc(C)n3)C(=O)C2)cc1 | 2.5 | -4.2 | 0.4 | 7.9 | 3119 | -4.0
c1nc2sc3c(c2c2nnnn12)CCCC3 | -0.4 | 5.0 | 1.2 | 0.4 | 12972 | -2.0
Cc1cc(C)cc(NC(=O)COC(=O)CCn2c(C)csc2=O)c1 | · | 0.4 | 1.0 | · | 5553 | -6.6
COc1cccc2cc(C(=O)C3=C(O)C(=O)N(CCN(C)C)C3c3ccc(Cl)cc3)oc12 (stereo unspecified) | 1.7 | ? | ? | 2.4 | 3918 | 30.3*
COc1ccc(-c2cccc(N3CCN(c4ccccn4)CC3)n2)cc1OC | · | -1.3 | 0.2 | · | 2825 | 1.5
C=CCN1C(=O)CSc2ccc(C(=O)NC3CCCCC3)cc21 | 0.5 | 4.5 | 1.9 | 7.7 | 5449 | -0.1
CC(C)CCN1C(=O)CCC1(C)C(=O)NC1CCCCCCC1 (stereo unspecified) | -0.9 | -0.9 | -0.3 | 1.2 | 23125* | -1.0
O=C(NC1CCCCC1)C(c1ccc2ncccc2c1)N(Cc1ccc(F)cc1)C(=O)c1ccc2c(c1)OCCO2 (stereo unspecified) | 4.7 | -2.0 | -0.1 | 4.1 | 13048 | -0.2
O=C(/C=C/c1cccc(Cl)c1)c1ccc([N+](=O)[O-])o1 | · | -2.9 | 0.0 | 107.4* | 4030 | -5.4
Cc1ccc(CCNC(=O)c2ccc(CS(=O)(=O)Cc3ccccc3F)o2)cc1 | 5.4 | 1.5 | 1.6 | -13.0 | 23305* | -1.6
COc1cccc(C(CNC(=O)C2CCN(C(=O)Nc3ccccc3)CC2)N(C)C)c1 (stereo unspecified) | · | -0.5 | 0.7 | · | 3954 | 0.6
O=C(NC(Cc1ccccc1)C(=O)O)c1ccc(S(=O)(=O)N2CCOCC2)cc1 (stereo unspecified) | -5.6 | -0.8 | 0.2 | -1.8 | 19429* | -1.0
CN(C)c1ccc(NC(=O)c2ccc3nsnc3c2)cc1 | 4.7 | -3.0 | ? | -8.1 | 22463* | -4.4
CC(=O)c1nc2ccccc2n1S(=O)(=O)c1ccc(C)cc1 | 0.7 | 3.1 | 1.5 | -1.6 | 16071 | 2.8
SMILES | SARS 3CLpro inh | BoNT-F LC inh | BoNT A protease | BJeLR lethal | Autofluor counter | Anthrax LF prot
CCOC(=O)c1ccc(S(=O)(=O)Nc2cc(C(C)(C)C)no2)cc1 | -0.3 | -0.3 | -1.6 | -5.5 | 24179* | -2.0
Cn1cccc1/C=C1\SC(=Nc2ccc(O)cc2)NC1=O | -2.1 | -3.4 | -2.6 | 62.3* | 3927 | -9.2
COc1c(F)c(F)c(C(=O)Nc2ccc(N3CCN(C(C)=O)CC3)c(Cl)c2)c(F)c1F | -1.9 | -7.4 | ? | 3.3 | 17323* | -4.9
COc1cccc(-n2nnnc2SCC(=O)Nc2ccccc2OC)c1 | -4.2 | ? | 0.4 | 1.3 | 3373 | 3.2
CC(=O)N(c1ccccc1)c1nc(/C=C/C(=O)Nc2c(C)cc(C)cc2C)cs1 | 2.9 | -6.0 | -1.2 | 19.3 | 2784 | 0.0
O=C(NC1CC1)c1ccc(-c2cnc3cccnn23)cc1 | · | -5.0 | -0.1 | · | 2978 | 7.7
CCOc1ccc(C(=O)NCC(c2cccs2)N(C)C)cc1OCC (stereo unspecified) | -2.3 | -1.0 | 0.8 | -1.6 | 2281 | -0.9
CCN(CC)S(=O)(=O)c1ccc(Cl)c(C(=O)Nc2ccc(Cl)cc2[N+](=O)[O-])c1 | 4.8 | 0.4 | -1.0 | -1.4 | 9251 | -1.1
Cc1csc(NC(=O)c2cc(C)on2)n1 | · | -1.8 | -1.6 | · | 3982 | -2.2
COc1ccccc1CN1CCCCC1c1cccnc1 (stereo unspecified) | 2.9 | 0.4 | 2.3 | -4.8 | 22672* | -0.4
COCCNC(=O)Cc1c(C)c2c(cc(C)c3c(C)coc32)oc1=O | -3.3 | 1.9 | -2.0 | -0.4 | 3734 | 2.0
CCCCCC(=O)N1C[C@@H](O)[C@H](n2cc(COC(=O)c3ccccc3)nn2)C[C@@H]1c1ccccc1 | · | 3.0 | -0.3 | · | 3438 | -4.7
COc1cccc(/C=C2\SC(=S)N(CCCC(=O)N(CCO)c3ccccc3)C2=O)c1 | 4.0 | 1.8 | 1.4 | 55.1* | 6168 | -1.0
C=CCn1c(SCc2ccc(C#N)cc2)nnc1-c1ccccc1 | 1.9 | -0.2 | -0.2 | 3.6 | 22580* | 1.5
O=C(c1cccc(Br)c1)c1cn(-c2ccccc2)nc1C(=O)c1ccccc1 | 2.8 | -14.7 | ? | -7.5 | 24853* | -7.0
COc1ccc(N2CCN(C(=O)CC3NC4CCCCC4NC3=O)CC2)cc1 (stereo unspecified) | 1.8 | 2.2 | 1.5 | 9.5 | 22113* | -1.2
CCCCCc1cc(O)c2c(C)cc(=O)oc2c1 | 4.2 | -7.0 | -3.1 | 8.2 | 23187* | -1.1
Nc1ccc(C(O)(C(F)(F)F)C(F)(F)F)cc1 | 4.7 | -0.1 | -0.2 | -6.8 | 16402* | 0.4
CSc1ccccc1NC(=O)Nc1ccc(Cl)cc1 | 3.2 | 8.5 | 8.7 | 10.8 | 20588* | -9.5
CC1(C(=O)NCCC#N)CCN1C(=O)Cc1ccc(-c2ccccc2)cc1 (stereo unspecified) | · | -0.4 | -0.3 | · | 3988 | -10.8
CN(C)c1cncc(C(=O)O)c1 | 0.7 | -2.9 | 0.2 | -8.3 | 2136 | -2.1
O=S1(=O)NC(=NCc2ccccc2)c2ccccc21 | 1.6 | 6.5 | ? | -4.9 | 19517* | -5.8

Screening data (PubChem)
